# Measurements from the supplement of paper PMC10849652.
# Targets with a hit are over-represented here; the source holds about 7,900 in all. About 0.6% of all pairs of compound and target were hits.
# Compound: C1CCN(C1)C(=O)NC2=CC=CC(=C2)NC3=NC=C(C(=N3)NCCC4=CN=CN4)Br
# Test: log2 fold change, soluble protein after heating vs DMSO (PISA); higher = thermal stabilisation; K562 cells, 10 uM, 30 min; active = over 0.2 and 3.5 SD of the protein, either way, in both replicates (recomputed)
# How it was run: (§1)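 Quantification of soluble protein used TMTpro 16plex LC-MS/MS, with channel sums equalised. Samples were the supernatant after 21,000xg for 90 min of pooled aliquots from K562 cells (2×10^6 cells/mL) treated with 10 μM compound for 30 min, heated for 3 min over 48°C-58°C, and extracted in PBS with 0.5% NP-40 at 4°C. Values, from duplicates, describe thermal stability against control samples on a log2 fold-change scale.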
# UniProt Q15054, sequence (Q15054 whole entry, looked up): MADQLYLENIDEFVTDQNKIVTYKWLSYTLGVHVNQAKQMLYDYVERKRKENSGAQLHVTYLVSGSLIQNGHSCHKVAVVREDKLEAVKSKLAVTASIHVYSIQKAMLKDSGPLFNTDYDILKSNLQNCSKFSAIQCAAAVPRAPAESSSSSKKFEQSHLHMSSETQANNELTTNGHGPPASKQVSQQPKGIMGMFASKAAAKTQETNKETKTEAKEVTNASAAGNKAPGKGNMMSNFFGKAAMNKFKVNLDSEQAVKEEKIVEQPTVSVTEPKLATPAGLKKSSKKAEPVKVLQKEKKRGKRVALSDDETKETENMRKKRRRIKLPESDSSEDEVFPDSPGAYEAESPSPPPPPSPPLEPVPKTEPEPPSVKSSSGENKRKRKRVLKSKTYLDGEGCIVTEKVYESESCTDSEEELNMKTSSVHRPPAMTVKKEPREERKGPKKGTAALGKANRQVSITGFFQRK
# UniProt Q96A00, sequence (Q96A00 whole entry, looked up): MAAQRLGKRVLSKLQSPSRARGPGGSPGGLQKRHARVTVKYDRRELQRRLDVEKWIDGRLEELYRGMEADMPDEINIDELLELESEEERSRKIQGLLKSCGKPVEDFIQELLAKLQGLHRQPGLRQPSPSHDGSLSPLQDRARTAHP
# UniProt Q5VTL8, sequence (Q5VTL8 whole entry, looked up): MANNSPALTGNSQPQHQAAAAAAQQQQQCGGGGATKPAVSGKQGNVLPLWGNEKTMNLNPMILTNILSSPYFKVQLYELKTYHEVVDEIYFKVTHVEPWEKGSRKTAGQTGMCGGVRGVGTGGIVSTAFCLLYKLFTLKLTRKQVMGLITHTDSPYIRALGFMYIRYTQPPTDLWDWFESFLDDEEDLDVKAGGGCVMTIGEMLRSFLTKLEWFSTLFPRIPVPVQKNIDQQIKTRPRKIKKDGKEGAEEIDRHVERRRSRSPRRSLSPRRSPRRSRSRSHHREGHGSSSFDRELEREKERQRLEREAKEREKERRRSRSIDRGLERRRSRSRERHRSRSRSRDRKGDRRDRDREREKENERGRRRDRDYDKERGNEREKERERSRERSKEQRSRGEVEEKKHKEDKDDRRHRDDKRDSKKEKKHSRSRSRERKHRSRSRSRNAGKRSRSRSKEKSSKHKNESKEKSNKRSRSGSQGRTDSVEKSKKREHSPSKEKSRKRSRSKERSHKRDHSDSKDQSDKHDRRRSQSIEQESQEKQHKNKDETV
# UniProt Q9P2B2, sequence (Q9P2B2 whole entry, looked up): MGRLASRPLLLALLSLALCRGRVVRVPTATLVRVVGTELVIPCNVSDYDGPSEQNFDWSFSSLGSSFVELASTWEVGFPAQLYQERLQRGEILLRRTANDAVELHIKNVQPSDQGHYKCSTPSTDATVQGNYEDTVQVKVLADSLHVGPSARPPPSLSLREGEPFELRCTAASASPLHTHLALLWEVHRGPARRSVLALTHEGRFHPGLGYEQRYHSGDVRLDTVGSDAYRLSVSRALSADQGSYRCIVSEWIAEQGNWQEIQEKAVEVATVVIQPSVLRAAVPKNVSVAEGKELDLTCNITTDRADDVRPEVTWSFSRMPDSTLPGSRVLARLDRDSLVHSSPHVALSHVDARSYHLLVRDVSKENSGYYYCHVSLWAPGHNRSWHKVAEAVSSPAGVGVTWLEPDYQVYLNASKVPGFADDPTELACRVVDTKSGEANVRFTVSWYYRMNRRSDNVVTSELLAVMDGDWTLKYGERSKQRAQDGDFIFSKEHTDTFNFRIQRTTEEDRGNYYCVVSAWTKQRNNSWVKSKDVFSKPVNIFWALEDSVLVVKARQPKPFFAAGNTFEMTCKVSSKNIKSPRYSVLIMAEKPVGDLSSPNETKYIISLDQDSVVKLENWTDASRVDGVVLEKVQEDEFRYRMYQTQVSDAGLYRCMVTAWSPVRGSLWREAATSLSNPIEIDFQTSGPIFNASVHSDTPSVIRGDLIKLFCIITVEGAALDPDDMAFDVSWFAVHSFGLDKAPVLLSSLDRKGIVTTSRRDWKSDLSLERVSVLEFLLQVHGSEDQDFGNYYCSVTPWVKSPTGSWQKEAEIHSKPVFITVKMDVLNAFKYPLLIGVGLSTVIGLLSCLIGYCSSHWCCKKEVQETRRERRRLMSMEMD
# UniProt Q16513, sequence (Q16513 whole entry, looked up): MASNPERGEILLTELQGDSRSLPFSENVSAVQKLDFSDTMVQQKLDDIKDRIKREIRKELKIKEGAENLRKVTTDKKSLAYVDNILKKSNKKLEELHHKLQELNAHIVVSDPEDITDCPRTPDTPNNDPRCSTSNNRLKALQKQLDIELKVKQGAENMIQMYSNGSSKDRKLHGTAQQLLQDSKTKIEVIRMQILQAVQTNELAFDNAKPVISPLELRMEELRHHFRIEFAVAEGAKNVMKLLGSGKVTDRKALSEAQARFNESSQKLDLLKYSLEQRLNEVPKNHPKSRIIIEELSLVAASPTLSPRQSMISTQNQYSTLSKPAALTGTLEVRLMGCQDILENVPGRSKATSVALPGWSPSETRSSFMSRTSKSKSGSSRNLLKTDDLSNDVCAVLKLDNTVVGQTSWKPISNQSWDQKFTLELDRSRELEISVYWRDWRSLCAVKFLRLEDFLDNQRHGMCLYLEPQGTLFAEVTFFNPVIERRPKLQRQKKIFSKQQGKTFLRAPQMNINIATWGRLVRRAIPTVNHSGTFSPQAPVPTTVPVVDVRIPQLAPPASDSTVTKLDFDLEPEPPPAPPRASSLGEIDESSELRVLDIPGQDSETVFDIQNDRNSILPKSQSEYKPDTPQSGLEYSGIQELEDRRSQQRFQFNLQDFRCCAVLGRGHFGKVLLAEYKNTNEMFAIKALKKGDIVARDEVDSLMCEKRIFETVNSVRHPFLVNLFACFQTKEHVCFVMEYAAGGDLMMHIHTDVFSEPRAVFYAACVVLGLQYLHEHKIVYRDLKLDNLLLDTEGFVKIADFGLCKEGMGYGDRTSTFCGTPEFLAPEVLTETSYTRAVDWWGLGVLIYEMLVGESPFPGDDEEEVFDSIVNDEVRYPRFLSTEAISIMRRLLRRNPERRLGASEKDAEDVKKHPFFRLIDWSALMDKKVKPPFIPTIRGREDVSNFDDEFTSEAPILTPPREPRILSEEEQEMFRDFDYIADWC
# UniProt Q92871, sequence (Q92871 whole entry, looked up): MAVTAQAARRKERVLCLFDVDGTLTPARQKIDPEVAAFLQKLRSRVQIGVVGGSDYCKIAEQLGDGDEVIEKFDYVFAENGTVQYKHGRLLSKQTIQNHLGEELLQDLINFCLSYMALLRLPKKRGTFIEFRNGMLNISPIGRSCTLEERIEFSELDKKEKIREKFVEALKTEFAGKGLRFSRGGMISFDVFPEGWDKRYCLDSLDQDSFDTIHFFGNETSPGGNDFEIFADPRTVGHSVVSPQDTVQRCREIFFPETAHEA
# UniProt P50897, sequence (P50897 whole entry, looked up): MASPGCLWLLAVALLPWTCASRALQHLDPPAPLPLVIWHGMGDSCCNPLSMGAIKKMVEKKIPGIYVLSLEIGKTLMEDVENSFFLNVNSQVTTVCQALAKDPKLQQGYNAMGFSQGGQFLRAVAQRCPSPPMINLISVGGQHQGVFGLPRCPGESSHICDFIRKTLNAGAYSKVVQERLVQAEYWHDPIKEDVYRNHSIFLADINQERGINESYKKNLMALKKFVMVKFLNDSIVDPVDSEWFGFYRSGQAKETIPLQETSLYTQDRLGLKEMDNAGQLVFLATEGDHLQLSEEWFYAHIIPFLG
# UniProt P31323, sequence (P31323 whole entry, looked up): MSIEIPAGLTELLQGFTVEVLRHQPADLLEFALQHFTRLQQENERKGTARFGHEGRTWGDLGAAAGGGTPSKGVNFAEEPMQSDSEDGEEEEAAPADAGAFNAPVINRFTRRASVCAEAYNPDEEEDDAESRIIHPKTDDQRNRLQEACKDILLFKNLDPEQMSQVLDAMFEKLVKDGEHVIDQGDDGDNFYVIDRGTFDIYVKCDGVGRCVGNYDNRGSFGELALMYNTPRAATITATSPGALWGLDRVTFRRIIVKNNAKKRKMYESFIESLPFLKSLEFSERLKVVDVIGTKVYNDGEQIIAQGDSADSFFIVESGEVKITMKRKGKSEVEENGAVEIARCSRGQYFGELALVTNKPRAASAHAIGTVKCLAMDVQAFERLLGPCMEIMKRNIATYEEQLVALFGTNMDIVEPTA
# UniProt Q969N2, sequence (Q969N2 whole entry, looked up): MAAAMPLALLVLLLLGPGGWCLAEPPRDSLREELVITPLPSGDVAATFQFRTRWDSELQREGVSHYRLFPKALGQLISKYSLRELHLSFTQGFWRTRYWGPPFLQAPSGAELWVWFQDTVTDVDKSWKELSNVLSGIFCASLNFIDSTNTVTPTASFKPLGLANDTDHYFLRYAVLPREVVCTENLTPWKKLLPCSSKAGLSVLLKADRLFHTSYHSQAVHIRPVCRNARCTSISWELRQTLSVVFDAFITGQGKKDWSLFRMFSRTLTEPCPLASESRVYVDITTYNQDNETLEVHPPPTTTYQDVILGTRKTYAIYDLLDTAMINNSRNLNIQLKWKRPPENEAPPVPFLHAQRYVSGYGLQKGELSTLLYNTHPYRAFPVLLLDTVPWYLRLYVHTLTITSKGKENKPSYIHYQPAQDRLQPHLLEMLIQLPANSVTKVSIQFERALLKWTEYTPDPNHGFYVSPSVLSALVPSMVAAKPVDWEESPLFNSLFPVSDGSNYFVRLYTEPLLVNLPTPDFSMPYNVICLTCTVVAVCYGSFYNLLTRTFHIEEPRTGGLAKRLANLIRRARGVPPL
# UniProt Q12974, sequence (Q12974 whole entry, looked up): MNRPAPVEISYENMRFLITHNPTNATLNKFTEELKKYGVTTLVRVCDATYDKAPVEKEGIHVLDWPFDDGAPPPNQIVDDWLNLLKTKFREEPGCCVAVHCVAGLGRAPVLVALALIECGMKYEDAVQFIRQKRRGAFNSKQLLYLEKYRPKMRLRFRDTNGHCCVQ
# UniProt P06454, sequence (P06454 whole entry, looked up): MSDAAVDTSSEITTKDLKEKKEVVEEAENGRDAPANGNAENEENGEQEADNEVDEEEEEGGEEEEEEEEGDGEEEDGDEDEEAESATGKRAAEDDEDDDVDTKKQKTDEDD
row,Target,log2 fold change
1,PLIN2 (UniProt Q99541),0.028 (inactive)
2,PCGF2 (UniProt P35227),-0.057 (inactive)
3,PRKAR1B (UniProt P31321),0.086 (inactive)
4,PSMB6 (UniProt P28072),0.011 (inactive)
5,PGGHG (UniProt Q32M88),-0.225 (inactive)
6,PTGFRN (UniProt Q9P2B2),-0.027 (inactive)
7,PLCL1 (UniProt Q15111),0 (inactive)
8,PURA (UniProt Q00577),0.179 (inactive)
9,PPT1 (UniProt P50897),0.036 (inactive)
10,PKN2 (UniProt Q16513),-0.033 (inactive)
11,PTPMT1 (UniProt Q8WUK0),-0.001 (inactive)
12,PTMA (UniProt P06454),-0.148 (inactive)
13,POGLUT1 (UniProt Q8NBL1),-0.007 (inactive)
14,POLR2C (UniProt P19387),0.117 (inactive)
15,PRPF38B (UniProt Q5VTL8),-0.018 (inactive)
16,PSMA3 (UniProt P25788),-0.008 (inactive)
17,PJA2 (UniProt O43164),-0.024 (inactive)
18,PTP4A2 (UniProt Q12974),-0.029 (inactive)

row,Target,log2 fold change
1,PCYT1B (UniProt Q9Y5K3),0.01 (inactive)
2,PPP1R14A (UniProt Q96A00),0.016 (inactive)
3,PIK3CB (UniProt P42338),-0.016 (inactive)
4,POLD3 (UniProt Q15054),-0.016 (inactive)
5,PSMD11 (UniProt O00231),-0.033 (inactive)
6,PMM1 (UniProt Q92871),0.001 (inactive)
7,PIP4P2 (UniProt Q8N4L2),0.014 (inactive)
8,PIGT (UniProt Q969N2),-0.006 (inactive)
9,POLR2I (UniProt P36954),-0.092 (inactive)
10,PPP6R1 (UniProt Q9UPN7),-0.014 (inactive)
11,PRKCQ (UniProt Q04759),-0.007 (inactive)
12,POLR1A (UniProt O95602),0 (inactive)
13,PRPSAP2 (UniProt O60256),-0.02 (inactive)
14,PSME4 (UniProt Q14997),0.008 (inactive)
15,PPM1G (UniProt O15355),-0.011 (inactive)
16,PRKAR2B (UniProt P31323),-0.449 (active)
17,PKN1 isoform 2 (UniProt Q16512),-0.061 (inactive)
18,PRCP (UniProt P42785),0.038 (inactive)

# Compound: C1CN(CCC1(CC2=CC=C(C=C2)Cl)N)C3=NC=NC4=C3C=CN4
# Test: as above
# How it was run: as §1
row,Target,log2 fold change
1,PLIN2 (UniProt Q99541),-0.068 (inactive)
2,PCGF2 (UniProt P35227),-0.061 (inactive)
3,PRKAR1B (UniProt P31321),-0.077 (inactive)
4,PSMB6 (UniProt P28072),0.042 (inactive)
5,PGGHG (UniProt Q32M88),0.119 (inactive)
6,PTGFRN (UniProt Q9P2B2),0.11 (inactive)
7,PLCL1 (UniProt Q15111),-0.376 (inactive)
8,PURA (UniProt Q00577),-0.102 (inactive)
9,PPT1 (UniProt P50897),-0.009 (inactive)
10,PKN2 (UniProt Q16513),-0.209 (inactive)
11,PTPMT1 (UniProt Q8WUK0),-0.045 (inactive)
12,PTMA (UniProt P06454),0.151 (inactive)
13,POGLUT1 (UniProt Q8NBL1),-0.041 (inactive)
14,POLR2C (UniProt P19387),0 (inactive)
15,PRPF38B (UniProt Q5VTL8),-0.054 (inactive)
16,PSMA3 (UniProt P25788),0.044 (inactive)
17,PJA2 (UniProt O43164),-0.009 (inactive)
18,PTP4A2 (UniProt Q12974),-0.097 (inactive)

row,Target,log2 fold change
1,PCYT1B (UniProt Q9Y5K3),-0.003 (inactive)
2,PPP1R14A (UniProt Q96A00),0.015 (inactive)
3,PIK3CB (UniProt P42338),0.004 (inactive)
4,POLD3 (UniProt Q15054),-0.099 (inactive)
5,PSMD11 (UniProt O00231),-0.026 (inactive)
6,PMM1 (UniProt Q92871),0.036 (inactive)
7,PIP4P2 (UniProt Q8N4L2),-0.007 (inactive)
8,PIGT (UniProt Q969N2),-0.003 (inactive)
9,POLR2I (UniProt P36954),0 (inactive)
10,PPP6R1 (UniProt Q9UPN7),0.033 (inactive)
11,PRKCQ (UniProt Q04759),-0.061 (inactive)
12,POLR1A (UniProt O95602),0.125 (inactive)
13,PRPSAP2 (UniProt O60256),0.009 (inactive)
14,PSME4 (UniProt Q14997),0.014 (inactive)
15,PPM1G (UniProt O15355),-0.065 (inactive)
16,PRKAR2B (UniProt P31323),-0.636 (active)
17,PKN1 isoform 2 (UniProt Q16512),-0.326 (active)
18,PRCP (UniProt P42785),0.052 (inactive)
